# Laboratory results as given in PubChem BioAssay (NCATS).
# Records with an inconclusive call do not appear. Entries that show only a call come without a potency. Active and inactive are the calls of the source. Calls follow the shape of the full dose curve.
# Tests used:
# [1] = Cytotoxicity counterscreen for inhibitors of SARS-CoV-2 cell entry (AID 1645845); also: nearly all actives have a fitted effect of over 50% in size
# Procedure, shortened: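 After a 15 min room-temperature ATPLite 1step step, luminescence reflected ATP remaining in HEK293-ACE2 cells exposed to compound for 1 h plus 48 h at 37 C, with percent activity set by cell and no-cell controls.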
# [2] = Primary qHTS to identify inhibitors of SARS-CoV-2 cell entry (AID 1645846); conditions: activity change, negative = inhibition: at 57.1 µM (top of the series) unless noted; also: nearly all actives have a fitted effect of over 45% in size
# Procedure, shortened: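 Inhibition of spike-mediated entry was scored in human ACE2-transfected Expi293F cells. Particles were MLV-pseudotyped with Wuhan-Hu-1 S carrying a 19-aa C-terminal deletion; signal was luciferase after two days, scaled between spike PP and fusion-protein-free PP.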
compound,measurement,setting,value
CCOc1cc(CC(=O)N[C@@H](CC(C)C)c2ccccc2N2CCCCC2)ccc1C(=O)O,Potency,[1],inactive
same,"activity change, negative = inhibition",[2],-13.4%
COc1ccnc(CS(=O)c2nc3ccc(OC(F)F)cc3[nH]2)c1OC (stereo not drawn),Potency,[1],inactive
same,Potency,[2],inactive
O=C(O)[C@@H](O)[C@H](O)[C@H](O)[C@@H](O)C(=O)O,Potency,[1],inactive
same,"activity change, negative = inhibition",[2],-0.518%
O=c1cc[nH]c(=O)[nH]1,Potency,[1],inactive
same,"activity change, negative = inhibition",[2],-14.8%
CC1CCc2c(N3CCC(O)CC3)c(F)cc3c(=O)c(C(=O)O)cn1c23 (stereo not drawn),Potency,[1],inactive
same,Potency,[2],inactive
CCCc1nc(C(C)(C)O)c(C(=O)OCc2oc(=O)oc2C)n1Cc1ccc(-c2ccccc2-c2nn[nH]n2)cc1,Potency,[1],inactive
same,"activity change, negative = inhibition",[2],-0.861%
CN1CCC[C@@H]1c1cccnc1,Potency,[1],inactive
same,Potency,[2],inactive
C[C@]12CCC(=O)C=C1CC[C@@H]1[C@@H]2[C@@H](O)C[C@@]2(C)[C@H]1CC[C@]2(O)C(=O)COC(=O)CCC(=O)O,Potency,[1],inactive
same,Potency,[2],inactive
OCc1ccc(Cl)cc1Cl,Potency,[1],inactive
same,Potency,[2],inactive
C[C@](N)(Cc1ccc(O)cc1)C(=O)O,outcome,[1],inactive [at 5.25 µM]
same,outcome,[2],inactive [at 5.25 µM]
Cc1cc2c(cc1S(N)(=O)=O)S(=O)(=O)CCC2,Potency,[1],inactive
same,Potency,[2],inactive
O=C(Oc1ccccc1)c1ccccc1O,Potency,[1],inactive
same,Potency,[2],inactive
Nc1ccc(C(=O)O)cc1,Potency,[1],inactive
same,Potency,[2],inactive
Nc1ccc(S(=O)(=O)Nc2ccnn2-c2ccccc2)cc1,Potency,[1],inactive
same,"activity change, negative = inhibition",[2],4.82% [at 27.1 µM]
O=C1O[C@H](CO)[C@@H](O)[C@H](O)[C@H]1O,Potency,[1],inactive
same,"activity change, negative = inhibition",[2],-15.4%
O=C(O)CCCCC(=O)O,Potency,[1],inactive
same,Potency,[2],inactive
CC(=O)OCC1=C(C(=O)O)N2C(=O)[C@@H](NC(=O)Cc3cccs3)[C@H]2SC1,Potency,[1],inactive
same,"activity change, negative = inhibition",[2],1.38%
CCN(CC)CCNC(=O)c1ccc(N)cc1,Potency,[1],inactive
same,Potency,[2],inactive
CC(=O)OCC(COC(C)=O)OC(C)=O,Potency,[1],inactive
same,"activity change, negative = inhibition",[2],0.643%
CC1(C)O[C@@H]2C[C@H]3[C@@H]4CCC5=CC(=O)C=C[C@]5(C)[C@@H]4[C@@H](O)C[C@]3(C)[C@]2(C(=O)CO)O1,Potency,[1],inactive
same,Potency,[2],inactive
Cc1ccc(-c2ncc(Cl)cc2-c2ccc(S(C)(=O)=O)cc2)cn1,Potency,[1],inactive
same,Potency,[2],inactive
CC(=O)Nc1c(I)c(NC(C)=O)c(I)c(C(=O)O)c1I,Potency,[1],inactive
same,"activity change, negative = inhibition",[2],-1.67%
CCOC(=O)O[C@]1(C(=O)OCCl)CC[C@H]2[C@@H]3CCC4=CC(=O)C=C[C@]4(C)[C@H]3[C@@H](O)C[C@@]21C,Potency,[1],inactive
same,Potency,[2],inactive
CCCCC(=O)OCC(=O)[C@H]1[C@H](C)C[C@H]2[C@@H]3C[C@H](F)C4=CC(=O)C=C[C@]4(C)[C@@]3(F)[C@@H](O)C[C@@]21C,Potency,[1],inactive
same,Potency,[2],inactive
